Assay results published in PubChem BioAssay AID1159580 (chemical genetic matrix, 2015).
Values joined by “and” are separate entries in the source; they are usually repeats but may differ in a detail not shown here. Equal entries are not always repeated. In all, about 5,500 compounds went through this assay and about 2,000 (36%) were called active. About 18% were inconclusive and are not listed. No stated cut-off is given here; in the data, active means normalized growth mostly below about 0.91 (no sharp cut-off); inconclusive means no clear call, values can overlap the other calls; inactive means mostly above about 0.92. This is one part of the list.

Experiment: chemical genetic growth profiling, strain panel (AID 1159580);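 further: tested at 20 µM; growth read once vehicle control cultures reached saturation at 30 °C; 1 = growth at the plate median or of vehicle wells; lower values mean less growth of the strain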
Settings: S. cerevisiae deletion strains, growth OD
[1] = locus YDL101C, strain DUN1, active compounds read low
[2] = locus YGR078C, strain PAC10, active compounds read low
[3] = locus YHR030C, strain SLT2, active compounds read low
[4] = locus YJR075W, strain HOC1, active compounds read low
[5] = locus YNL153C, strain GIM3, active compounds read low
[6] = locus YNL322C, strain KRE1, active compounds read low
[7] = locus YHR079C, strain IRE1, active compounds read low
[8] = locus YJL095W, strain BCK1, active compounds read low
[9] = locus YJR066W, strain TOR1, active compounds read low
[10] = locus YLR113W, strain HOG1, active compounds read low
[11] = locus YNL183C, strain NPR1, active compounds read low
[12] = locus YOR231W, strain MKK1, active compounds read low
[13] = locus YPL256C, strain CLN2, active compounds read low

Measured: normalized growth

CC1CN=C(NC2CCCCC2)S1 (centres undefined)
inactive: locus YAL013W, strain DEP1, active compounds read low 0.987 | locus YBR229C, strain ROT2, active compounds read low 1 | [1] 0.977 | locus YDL134C, strain PPH21, active compounds read low 1.01 | locus YDR150W, strain NUM1, active compounds read low 0.947 | locus YEL061C, strain CIN8, active compounds read low 1.01 | [2] 0.998 | [3] 0.997 | locus YHR087W, strain rtc3, active compounds read low 1.02 | locus YJL187C, strain SWE1, active compounds read low 1.01 | locus YJR043C, strain POL32, active compounds read low 0.982 | [4] 0.998 | locus YLR039C, strain RIC1, active compounds read low 1.05 | locus YLR058C, strain SHM2 (second series), active compounds read low 0.988 | locus YLR085C, strain ARP6, active compounds read low 1.02 | locus YLR262C, strain YPT6, active compounds read low 1.04 | locus YML094W, strain GIM5, active compounds read low 1 | locus YMR219W, strain ESC1, active compounds read low 1.01 | locus YMR263W, strain SAP30, active compounds read low 0.93 | [5] 1.01 | locus YNL298W, strain CLA4 (second series), active compounds read low 1.02 | [6] 0.99 | locus YNR030W, strain Alg12, active compounds read low 1 | locus YOL006C, strain TOP1, active compounds read low 1.01 | locus YPL055C, strain LGE1, active compounds read low 0.874 | locus YPL241C, strain CIN2, active compounds read low 1.01 | locus YPR135W, strain CTF4, active compounds read low 1.01

C[N+]1(C)C2CCC1CC(OC(=O)C(CO)c1ccccc1)C2 (centres undefined)
inactive: locus YAL040C, strain CLN3, active compounds read low 1.04 and 1.01 | locus YCL061C, strain MRC1 (second series), active compounds read low 1 | locus YDR363W, strain ESC2, active compounds read low 0.993 | locus YER002W, strain NOP16, active compounds read low 1 and 0.996 | [2] 1.02 | [3] 0.972 | [7] 0.976 | [8] 1 | [9] 0.917 | [4] 1 | [10] 0.989 | locus YNL128W, strain TEP1, active compounds read low 1.01 | [5] 1.01 | locus YNL175C, strain NOP13, active compounds read low 1.01 | [11] 0.929 | locus YNL197C, strain WHI3, active compounds read low 1.02 and 1.01 | locus YNL224C, strain SQS1, active compounds read low 1.01 and 0.997 | [6] 1.03 and 1.02 | locus YOR083W, strain WHI5 (second series), active compounds read low 1.02 | [12] 0.968 | [13] 0.957

COc1cc(C2SCCS2)cc(Br)c1OC(=O)NC(=O)c1c(Cl)cccc1Cl
active: [3] 1.15 [resistant]
inactive: locus YAR019C, strain CDC15, active compounds read low 0.965 | locus YBL105C, strain PKC1, active compounds read low 0.955 | locus YBR135W, strain CKS1, active compounds read low 0.968 | locus YBR136W, strain MEC1, active compounds read low 0.954 | locus YBR160W, strain CDC28, active compounds read low 0.956 | locus YDL017W, strain CDC7, active compounds read low 0.958 | locus YDL028C, strain MPS1, active compounds read low 0.962 | [1] 0.952 | locus YDL108W, strain KIN28, active compounds read low 0.953 | locus YDL132W, strain cdc53, active compounds read low 0.962 | locus YDL214C, strain PRR2, active compounds read low 0.953 | locus YDR052C, strain DBF4, active compounds read low 0.966 | locus YDR054C, strain cdc34, active compounds read low 0.955 | locus YDR226W, strain ADK1, active compounds read low 0.937 | locus YDR477W, strain SNF1, active compounds read low 0.939 | locus YER123W, strain YCK3, active compounds read low 0.936 | locus YER133W, strain GLC7, active compounds read low 0.936 | locus YFL009W, strain cdc4, active compounds read low 0.956 | locus YFL029C, strain CAK1, active compounds read low 0.974 | locus YFR003C, strain YPI1, active compounds read low 0.948 | locus YFR019W, strain FAB1, active compounds read low 0.966 | locus YFR028C, strain CDC14, active compounds read low 0.968 | locus YGR040W, strain KSS1, active compounds read low 0.936 | locus YGR052W, strain FMP48, active compounds read low 0.988 | locus YGR092W, strain DBF2, active compounds read low 0.919 | [7] 0.985 | locus YHR082C, strain KSP1, active compounds read low 1.06 | locus YHR205W, strain SCH9, active compounds read low 0.987 | locus YIL147C, strain SLN1, active compounds read low 0.963 | [8] 0.958 | locus YJL128C, strain PBS2, active compounds read low 0.916 | locus YJL157C, strain FAR1, active compounds read low 0.909 | locus YJR016C, strain ILV3, active compounds read low 0.966 | locus YJR066W, strain TOR1 (second series), active compounds read low 0.926 | [9] 1.02 | locus YKL048C, strain ELM1, active compounds read low 0.951 | locus YKL067W, strain YNK1, active compounds read low 0.943 | locus YKL101W, strain HSL1, active compounds read low 0.957 | locus YKL193C, strain SDS22, active compounds read low 0.974 | locus YKL203C, strain TOR2, active compounds read low 0.974 | [10] 1 | locus YLR133W, strain CKI1, active compounds read low 0.942 | locus YLR403W, strain SFP1, active compounds read low 0.905 | locus YML070W, strain DAK1, active compounds read low 0.962 | locus YMR001C, strain CDC5, active compounds read low 0.962 | locus YMR205C, strain PFK2 (second series), active compounds read low 0.954 | locus YMR277W, strain FCP1, active compounds read low 0.966 | locus YNL006W, strain LST8, active compounds read low 0.967 | locus YNL020C, strain ARK1, active compounds read low 0.942 | locus YNL161W, strain CBK1, active compounds read low 0.951 | [11] 0.997 | locus YNL207W, strain RIO2, active compounds read low 0.964 | locus YNL222W, strain SSU72, active compounds read low 0.975 | locus YNL307C, strain MCK1 (second series), active compounds read low 0.937 | locus YOL078W, strain AVO1, active compounds read low 0.96 | locus YOL136C, strain PFK27, active compounds read low 0.937 | locus YOR061W, strain CKA2, active compounds read low 0.934 | locus YOR119C, strain RIO1, active compounds read low 0.994 | [12] 0.993 | locus YOR329C, strain SCD5, active compounds read low 0.956 | locus YPL031C, strain PHO85, active compounds read low 0.905 | locus YPL153C, strain RAD53, active compounds read low 0.941 | locus YPL204W, strain HRR25, active compounds read low 0.876 | locus YPL209C, strain IPL1, active compounds read low 0.963 | [13] 1.07 | locus YPR025C, strain CCL1, active compounds read low 0.966 | locus YPR106W, strain ISR1, active compounds read low 0.957 | locus YPR111W, strain DBF20, active compounds read low 0.933 | strain NNK1, active compounds read low 0.957 | strain TSCII, active compounds read low 0.958
